“And” between values parts separate entries of the source, which are not always exact repeats. Equal values may be shown once. Inconclusive results are not listed. Where a structure was tested more than once in an assay, its records may differ in their call. The source made the active and inactive calls. Calls come from the whole dose curve; as a rule, active = well fitted inhibition curve with a large enough effect; inconclusive = small, poorly fitted or top-dose-only effect; inactive = flat fitted curve, though single readings scatter.
Experiments:
CRL-7250 = normal cell line; assay: Cytotoxic Profiling of Annotated Libraries Using Quantitative High-Throughput Screening (AID 1296008); conditions: Five cell lines viability, CellTiter-Glo ATP luminescence, 48-72 h; max response: stronger effect = lower value; for max response: % is set by controls: 0 for no effect and ±100 for the full control effect
Procedure, shortened: (§1)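 Compounds were pin-transferred onto cells and incubated 48 or 72 hr at 37 degree Celsius, 95% humidity. CellTiter-Glo was added, plates sat 10 min at room temperature, then ATP-coupled luminescence was imaged as the viability read-out.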

HEK293 = assay: as above; conditions: Five cell lines viability, CellTiter-Glo ATP luminescence, 48-72 h; max response: stronger effect = lower value
Procedure, shortened: as §1

HaCat [1] = assay: as above; conditions: Five cell lines viability, CellTiter-Glo ATP luminescence, 48-72 h; max response: stronger effect = lower value
Procedure, shortened: as §1

KB-3-1 = assay: as above; conditions: Five cell lines viability, CellTiter-Glo ATP luminescence, 48-72 h; max response: stronger effect = lower value
Procedure, shortened: as §1

MCC-13 = assay: qHTS assay to identify novel small-molecules to repurpose for Merkel cell carcinoma treatment (AID 1296009); conditions: MCC and control cell lines, CellTiter-Glo viability, 72 h; series mostly up to 46 µM
Procedure, shortened: (§2)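 Viability readout: ATP luminescence (CellTiter-Glo) after 72 hr drug exposure at 37 degree celsius. Dose-response format was 8 points for NPC and 11 points for MIPE; data normalized to in-plate controls.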

MKL-1 = assay: as above; conditions: MCC and control cell lines, CellTiter-Glo viability, 72 h; series mostly up to 46 µM
Procedure, shortened: as §2

MCC-26 = assay: as above; conditions: MCC and control cell lines, CellTiter-Glo viability, 72 h; series mostly up to 46 µM
Procedure, shortened: as §2

P94_40 = assay: qHTS profiling for inhibitors of Plasmodium falciparum proliferation (AID 504749); conditions: P. falciparum in erythrocytes, SYBR Green DNA, 72 h; series mostly up to 28.7 µM
Procedure, shortened: (§3)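 Quantitative HTS: compounds pinned into medium, infected erythrocytes added (0.3% parasitemia, 2.5% hematocrit), 72 h culture at 37 C under 5% CO2. Saponin/Triton lysis with SYBR Green I, overnight RT, then fluorescence read.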

PAD = assay: as above; conditions: P. falciparum in erythrocytes, SYBR Green DNA, 72 h; series mostly up to 28.7 µM
Procedure, shortened: as §3

PC15 = assay: as above; conditions: P. falciparum in erythrocytes, SYBR Green DNA, 72 h; series mostly up to 28.7 µM
Procedure, shortened: as §3

PC26 = assay: as above; conditions: P. falciparum in erythrocytes, SYBR Green DNA, 72 h; series mostly up to 28.7 µM
Procedure, shortened: as §3

SC27B = assay: as above; conditions: P. falciparum in erythrocytes, SYBR Green DNA, 72 h; series mostly up to 28.7 µM
Procedure, shortened: as §3

TAB109 = assay: as above; conditions: P. falciparum in erythrocytes, SYBR Green DNA, 72 h; series mostly up to 28.7 µM
Procedure, shortened: as §3

TAB113 = assay: as above; conditions: P. falciparum in erythrocytes, SYBR Green DNA, 72 h; series mostly up to 28.7 µM
Procedure, shortened: as §3

TAB165 = assay: as above; conditions: P. falciparum in erythrocytes, SYBR Green DNA, 72 h; series mostly up to 28.7 µM
Procedure, shortened: as §3

W2 = assay: as above; conditions: P. falciparum in erythrocytes, SYBR Green DNA, 72 h; series mostly up to 28.7 µM
Procedure, shortened: as §3

NIH3T3 = assay: Cytotoxic Profiling of Annotated Libraries Using Quantitative High-Throughput Screening (AID 1296008); conditions: Five cell lines viability, CellTiter-Glo ATP luminescence, 48-72 h; max response: stronger effect = lower value; for max response: % is set by controls: 0 for no effect and ±100 for the full control effect
Procedure, shortened: as §1

HACAT [2] = assay: qHTS assay to identify novel small-molecules to repurpose for Merkel cell carcinoma treatment (AID 1296009); conditions: MCC and control cell lines, CellTiter-Glo viability, 72 h; series mostly up to 44.8 µM
Procedure, shortened: as §2

HEK293T = assay: as above; conditions: MCC and control cell lines, CellTiter-Glo viability, 72 h; at 44.8 µM (top of the series) unless noted
Procedure, shortened: as §2
Note: nearly all actives have a fitted effect of over 60% in size.
Potency is the fitted concentration of half-maximal effect.

Nc1ccccc1NC(=O)c1ccc(CNc2nccc(-c3cccnc3)n2)cc1
active: Potency (CRL-7250) 4.18 µM and 5.17 µM | Potency (HEK293) 1.64 µM | Potency (HaCat [1]) 3720 nM | Potency (KB-3-1) 1.87 µM and 2.06 µM | Potency (MCC-13) 5.26 µM | Potency (MKL-1) 2.35 µM

Cc1ccc(-c2ncn(-c3ccc(Nc4nccc(-c5cccc(N6CCOCC6)c5)n4)cc3)n2)cn1
active: Potency (CRL-7250) 118 nM | Potency (HEK293) 0.332 µM | Potency (HaCat [1]) 418 nM | Potency (KB-3-1) 209 nM | Potency (MCC-13) 0.526 µM | Potency (MCC-26) 0.264 µM | Potency (MKL-1) 0.235 µM

CCC1=C[C@@H]2CN(C1)Cc1c([nH]c3ccccc13)[C@@](C(=O)OC)(c1cc3c(cc1OC)N(C)[C@@H]1[C@@](O)(C(=O)OC)[C@H](OC(C)=O)[C@]4(CC)C=CCN5CC[C@]31[C@@H]54)C2
active: Potency (P94_40) 1.58 µM | Potency (PAD) 2.24 µM | Potency (PC15) 7.08 µM | Potency (PC26) 3.38 µM | Potency (SC27B) 2.24 µM | Potency (TAB109) 2.24 µM | Potency (TAB113) 1.58 µM | Potency (TAB165) 2.51 µM | Potency (W2) 0.19 µM | Potency (CRL-7250) 46.9 nM | Potency (HEK293) 0.0235 µM | Potency (KB-3-1) 16.6 nM | Potency (MKL-1) 0.0118 µM
inactive: max response (HaCat [1]) -8.6%

Cc1nc2ccc(CN(C)c3ccc(C(=O)N[C@@H](CCC(=O)O)C(=O)O)s3)cc2c(=O)[nH]1
inactive: max response (CRL-7250) -19.7% | max response (KB-3-1) 1.14%
active: Potency (HaCat [1]) 33.2 nM | Potency (NIH3T3) 0.119 µM

Cc1cccc(C=NNc2cc(N3CCOCC3)nc(OCCc3ccccn3)n2)c1
active: Potency (HEK293) 5.9 µM | Potency (MKL-1) 20.9 µM
inactive: max response (CRL-7250) -4.72% | max response (HaCat [1]) -6.14% | Potency (MCC-13) | Potency (MCC-26)

Cc1[nH]c2ccccc2c1CCNCc1ccc(C=CC(=O)NO)cc1
active: Potency (CRL-7250) 1050 nM | Potency (HEK293) 0.418 µM | Potency (KB-3-1) 148 nM | Potency (NIH3T3) 0.743 µM | Potency (MCC-13) 0.833 µM | Potency (MKL-1) 0.332 µM

C1Cc2[nH]nc(-c3nn[nH]n3)c2C1
inactive: max response (CRL-7250) -5.71% and 4.92% | max response (HaCat [1]) -5.07% | outcome (HaCat [1]) | max response (KB-3-1) 5.58% | outcome (KB-3-1) | outcome (NIH3T3) | Potency (HACAT [2]) | outcome (HEK293T) | Potency (MCC-13) | Potency (MCC-26) | Potency (MKL-1)

CC(C)(O)c1cc2nc(-c3cnc(N)nc3)nc(N3CCOCC3)c2s1
active: Potency (CRL-7250) 148 nM and 731 nM | Potency (HEK293) 372 nM and 1.3 µM | Potency (HaCat [1]) 264 nM and 1.64 µM | Potency (NIH3T3) 0.418 µM

COc1c(OCCCN2CCOCC2)ccc2c3n(c(=NC(=O)c4cnc(N)nc4)nc12)CCN3
active: Potency (CRL-7250) 2290 nM | Potency (HEK293) 363 nM and 42.2 nM | Potency (KB-3-1) 94.4 nM | Potency (NIH3T3) 2.88 µM and 59.6 nM
inactive: Potency (MKL-1)

CC1(C)OC2=C(C(=O)c3ccccc3C2=O)[C@H](NCc2ccccc2)[C@H]1O
active: Potency (CRL-7250) 16600 nM | Potency (HEK293) 8.33 µM | Potency (KB-3-1) 9350 nM | Potency (NIH3T3) 11.8 µM | Potency (MCC-13) 10.5 µM | Potency (MKL-1) 3.32 µM

CN1CCN(c2cc(C(=O)Nc3ccc4c(c3)-c3c(c(C(N)=O)nn3-c3ccc(F)cc3)CC4)c(Cl)cn2)CC1
inactive: max response (CRL-7250) -32.2% | outcome (HaCat [1]) | Potency (HACAT [2]) | Potency (MCC-13)
active: Potency (HEK293) 20.9 µM | Potency (MKL-1) 26.4 µM

CCC(=C(c1ccccc1)c1ccc(OCCN(C)C)cc1)c1ccccc1
inactive: max response (CRL-7250) 3.45% | max response (HaCat [1]) 2.08% | max response (KB-3-1) -16.9% | max response (NIH3T3) 1.38% | Potency (MCC-13) | Potency (MCC-26)

O=C(NC1CCNCC1)c1[nH]ncc1NC(=O)c1c(Cl)cccc1Cl
active: Potency (CRL-7250) 332 nM | Potency (HEK293) 0.264 µM | Potency (NIH3T3) 13.2 µM | Potency (MKL-1) 0.372 µM

C=CC(=O)Nc1cccc(Oc2nc(Nc3ccc(N4CCN(C)CC4)cc3OC)ncc2Cl)c1
inactive: max response (CRL-7250) -21.1% | max response (KB-3-1) -0.948% | max response (NIH3T3) -7.7%
active: Potency (HaCat [1]) 2.09 µM and 4.11 µM | Potency (NIH3T3) 18.4 µM | Potency (MCC-13) 2.96 µM | Potency (MKL-1) 2.64 µM

CC(C)=CCCC(C)=CCCC(C)=CCSc1ccccc1C(=O)O
active: Potency (CRL-7250) 148 nM | Potency (HEK293) 1.66 µM | Potency (KB-3-1) 4690 nM | Potency (NIH3T3) 14.8 µM

C[C@@]12O[C@@H](C[C@]1(O)CO)n1c3ccccc3c3c4c(c5c6ccccc6n2c5c31)CNC4=O
active: Potency (CRL-7250) 83.3 nM | Potency (HEK293) 4.18 µM | Potency (KB-3-1) 372 nM | Potency (NIH3T3) 1.87 µM | Potency (MCC-26) 18.7 µM | Potency (MKL-1) 1.48 µM

From PubChem BioAssay (NCATS)
